Data on 15 compounds can be found in PubChem BioAssay.

The source made the active and inactive calls. Unless noted, the rule behind the calls is not given here.

Assay [1] deals with Wnt5a (protein binding on small-molecule microarray). The experiment in a line: small molecules binding Wnt5a protein – biophysical, small-molecule microarray, 635/667 nm fluorescence, primary screen (AID 1142).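 Note: fluorescence read at 667 nm with signal to noise per printed feature.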 Particulars: 635 nm fluorescence, higher = more signal.
Assay [2] can be described thus: ATP-based viability of Huh7 replicon cells – cell-based, CellTiter-Glo luminescence, basal, 48 h, cytotoxicity control for HCV replication inhibitor project, primary screen (AID 1143).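 Note: Huh7 hepatoma cells carrying a hepatitis C replication reporter with no stimulus; test concentration not given here.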 Particulars: higher = more signal, called active from +8 up or from −8 down. (In antiviral work, replicon cells carry a viral genome segment that copies itself.)
Assay [3] can be described thus: Pseudomonas biofilm growth suppression – PAO1 strain, BacTiter-Glo luminescence, LB-PBS, primary screen (AID 1144). Particulars: P. aeruginosa PAO1 biofilm, 12 h, higher = more signal.
Assay [4] is described as follows: basal CRE-LacZ reporter activity in PC12 – cell-based, unstimulated, primary screen (AID 1145). To be noted: no forskolin, luminescence, 4.5 h, higher = more signal, called active from +8 up or from −8 down.
Assay [5] in a line: forskolin-driven CRE-LacZ activity in PC12 – cell-based, CRE-LacZ reporter, forskolin-stimulated, primary screen (AID 1146).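 Note: PC12 cells with 6xCRE LacZ reporter stimulated by forskolin 10 µM; beta-galactosidase reporter signal reflecting CREB driven transcription.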 Particulars: luminescence, 4.5 h, higher = more signal, called active from +8 up or from −8 down.
For assay [6], the target named is Streptavidin (Streptomyces avidinii) (UniProt P22629). The experiment in a line: compounds binding control protein streptavidin – biophysical, small-molecule microarray, 635/667 nm fluorescence, artefact control for SMM compound annotation, primary screen (AID 1147).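 Note: signal reflects streptavidin binding to arrayed compounds as a control protein.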 Particulars: higher = more signal.
Assay [7] in a line: probe aInhba binding on compound microarray – biochemical, small-molecule microarray, 635/667 nm fluorescence, primary screen (AID 1148).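 Note: score merges 667nm spot fluorescence with signal-to-noise for antibody binding to printed compounds.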 To be noted: higher = more signal.
Assay [8] deals with Torsin-1A (Homo sapiens) (UniProt O14656). The experiment in a line: TOR1A wild-type binding on microarray – cell lysate, small-molecule microarray, lysate, 635/667 nm, primary screen (AID 1149). To be noted: COS7 hTOR1A-WT lysate, 635 nm fluorescence, higher = more signal.
Assay [9] shares this target. The experiment in a line: torsin A mutant lysate binding on microarrays – cell lysate, small-molecule microarray, COS7 lysate, 635/667 nm fluorescence, primary screen (AID 1150).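 Note: score pools 667 nm emission and signal to noise measuring lysate protein binding.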 Particulars: COS7 hTOR1A mutant lysate, 635 nm fluorescence, higher = more signal.
In assay [10] the test system is Sonic hedgehog protein (Shh). The experiment in a line: Sonic hedgehog microarray binding compounds – biochemical, small-molecule microarray, 635/667 nm fluorescence, primary screen (AID 1151).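 Note: Shh protein binding to compounds spotted on small-molecule microarray slides; score combines spot fluorescence intensity with signal-to-noise across triplicate slides.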 To be noted: 635 nm fluorescence, higher = more signal.

Streptavidin (Streptomyces avidinii), sequence (P22629 whole entry, looked up): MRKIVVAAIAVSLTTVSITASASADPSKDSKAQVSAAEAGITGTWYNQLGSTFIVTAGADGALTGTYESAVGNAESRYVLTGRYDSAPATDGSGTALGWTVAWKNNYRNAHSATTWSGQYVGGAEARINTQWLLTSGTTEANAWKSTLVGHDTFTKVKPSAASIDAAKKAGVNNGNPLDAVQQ
Torsin-1A (Homo sapiens), sequence (O14656 whole entry, looked up): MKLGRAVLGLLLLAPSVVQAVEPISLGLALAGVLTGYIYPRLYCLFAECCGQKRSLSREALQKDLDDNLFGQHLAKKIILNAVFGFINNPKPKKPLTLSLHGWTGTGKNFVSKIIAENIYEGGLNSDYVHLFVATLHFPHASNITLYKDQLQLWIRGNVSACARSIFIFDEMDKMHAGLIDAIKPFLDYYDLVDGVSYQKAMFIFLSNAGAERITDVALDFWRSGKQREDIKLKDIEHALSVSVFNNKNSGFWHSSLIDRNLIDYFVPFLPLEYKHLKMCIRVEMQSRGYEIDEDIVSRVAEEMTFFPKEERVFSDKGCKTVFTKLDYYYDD

For the compound `C=CCNC(=O)[C@@H]1[C@H]2C(=O)O[C@H](c3ccccc3)[C@H](c3ccccc3)N2[C@H](c2ccccc2OCCO)[C@@]12C(=O)Nc1ccc(C#CC3=CCCCC3)cc12`, the composite z-score in assay [1] turned out to be 0.248; in assay [6], 0.562; in assay [7] it was 0.592; with Torsin-1A (Homo sapiens) [8], 0.192; with Torsin-1A (Homo sapiens) [9], 0.255; in [10], 1.91. Further, the z-score in assay [2] is -6.58 (inactive); in assay [3], -1.43 (inactive); in [4] it was -1.42 (inactive); in assay [5], -1.45 (inactive).

Regarding `CS(=O)(=O)CCOC(=O)C1=CC(CCCO)=CC(c2cccs2)N(Cc2cc3c(cc2Br)OCO3)C=C1C(=O)OCCS(C)(=O)=O` (stereo not given), the composite z-score in assay [1] stood at 0.567; in assay [6] it was 2.16; in [7], 0.086; with Torsin-1A (Homo sapiens) [8], 1.3; with Torsin-1A (Homo sapiens) [9], 1.16; in [10], 0.759. For the same compound, the z-score is -1.26 (inactive) in [2], 0.00546 (inactive) in assay [3], -0.583 (inactive) in [4] and 0.72 (inactive) in [5].

Turning to `COCCOC(=O)N1C(=O)[C@@]2(c3cc(C#CCNC(N)=O)ccc31)[C@H](C(=O)N1CCN(c3ncccn3)CC1)[C@H]1C(=O)O[C@H](c3ccccc3)[C@H](c3ccccc3)N1[C@@H]2c1ccccc1OCCO`, the composite z-score in assay [1] was 0.518; in assay [6], 0.605; in [7], 0.0184; with Torsin-1A (Homo sapiens) [8] it was 0.223; in the assay with Torsin-1A (Homo sapiens) [9], 0.416; in [10] it was 0.692. Besides, the z-score in assay [2] is -1.32 (inactive); in [3], -0.94 (inactive); in [4], -0.141 (inactive); in [5] it was -0.44 (inactive).

As for `CCOC(=O)[C@H]1C/C=C/C[C@H](C(=O)OCC)C(=O)O[C@H]2[C@@H](OC)O[C@H](CO)[C@@H](OC(=O)Nc3ccc4c(c3)OCO4)[C@@H]2OC1=O`, the composite z-score in assay [1] is 0.285; in [6] it was -0.0265; in [7], 0.0342; with Torsin-1A (Homo sapiens) [8] it was 0.687; in the assay with Torsin-1A (Homo sapiens) [9] it was 0.126; in assay [10], 0.903. Besides, the z-score in assay [2] was -6.55 (inactive); in assay [3], -0.353 (inactive); in assay [4], 0.484 (inactive); in assay [5] it was -1.61 (inactive).

Take `CN(C)C(=O)[C@]1(CCC(=O)OC(C)(C)C)N=C(c2ccc(OCCCO)cc2)O[C@@H]1c1ccccc1N=[N+]=[N-]`: the composite z-score was 0.928 in assay [1]; 1.38 in assay [6]; 0.105 in assay [7]; 1.62 with Torsin-1A (Homo sapiens) [8]; 2.11 with Torsin-1A (Homo sapiens) [9]; -0.149 in [10]. In addition, the z-score in assay [2] is -1.61 (inactive); in assay [3] it was 0.878 (inactive); in [4], 0.988 (inactive); in assay [5] it was 0.0155 (inactive).

For `CC(C)(C)N1CC=CC23O[C@@H]4/C=C\CCCOC(=O)C4[C@H]2C(=O)N(CCO)[C@@H]3C1=O` (stereo not given in full), the composite z-score in [1] was 0.501; in assay [6], -0.801; in assay [7], -0.416; with Torsin-1A (Homo sapiens) [8], -0.769; in the assay with Torsin-1A (Homo sapiens) [9] it was -0.875; in assay [10], -0.131. Moreover, the z-score in assay [2] is 0.0369 (inactive); in assay [3], -0.647 (inactive); in assay [4], -0.492 (inactive); in assay [5], -0.533 (inactive).

For `CC(C)N1CC=CC23O[C@@H]4C=CCOC(=O)[C@@H]4[C@H]2C(=O)N(CCO)[C@@H]3C1=O` (stereo not given in full), the composite z-score in assay [1] was -0.967; in assay [6], -1.05; in [7], -0.302; with Torsin-1A (Homo sapiens) [8], -2.5; with Torsin-1A (Homo sapiens) [9], -1.48; in assay [10] it was 0.643. Also, the z-score in assay [2] is 0.273 (inactive); in [3], -0.289 (inactive); in assay [4] it was -1.3 (inactive); in [5], -0.67 (inactive).

On to `Cc1ccc(S[C@]2(C(=O)NCC(C)C)CC(=O)N(Cc3ccccc3Cl)[C@@H]2c2ccc(CO)cc2)cc1`, for which the composite z-score is -0.343 in assay [1]; -1.67 in [6]; -0.331 in [7]; -0.326 with Torsin-1A (Homo sapiens) [8]; 0.961 with Torsin-1A (Homo sapiens) [9]; -1.18 in [10]. Further, the z-score in [2] was 0.554 (inactive); in assay [3] it was 1.15 (inactive); in assay [4] it was 0.118 (inactive); in [5], -0.227 (inactive).

For `Cc1ccc(S[C@]2(C(=O)NCc3ccccc3)CC(=O)N(Cc3ccccc3)[C@@H]2c2ccc(CO)cc2)cc1`, the composite z-score in assay [1] is -0.202; in [6], -0.926; in assay [7] it was -0.0719; in the assay with Torsin-1A (Homo sapiens) [8], -0.499; with Torsin-1A (Homo sapiens) [9], 0.248; in [10] it was -0.242. In addition, the z-score in assay [2] is -0.618 (inactive); in [3], 0.395 (inactive); in assay [4], -0.735 (inactive); in assay [5], -0.26 (inactive).

As to `NCCCCCCNC(=O)[C@H]1C[C@H]2C(=O)NCC(=O)N2[C@H]1c1cccc(OCCO)c1`, the composite z-score in [1] was 0.363; in [6], 0.485; in assay [7] it was -0.128; with Torsin-1A (Homo sapiens) [8] it was 1.16; with Torsin-1A (Homo sapiens) [9], 0.872; in assay [10], 1.61. In addition, the z-score in assay [2] is 0.0443 (inactive); in [3], 0.0567 (inactive); in [4] it was -0.675 (inactive); in assay [5], -0.405 (inactive).

`COC(=O)[C@@]1(Cc2ccc(F)cc2)[C@H]2c3cc(C(=O)N(C)C)n(CCc4ccccn4)c3C[C@H]2CN1C(=O)c1ccccc1`: the composite z-score is 1.9 in assay [1]; -0.0936 in [6]; 1.14 in assay [7]; 1.23 with Torsin-1A (Homo sapiens) [8]; 0.948 with Torsin-1A (Homo sapiens) [9]; -0.154 in [10]. In addition, the z-score in assay [2] was -1.86 (inactive); in [3] it was -0.604 (inactive); in [4], 0.39 (inactive); in assay [5], -0.038 (inactive).

With `COCC1=C2[C@@H](CCc3ccccc3)OB(O)C[C@@H]2[C@@H]2C(=O)N(Cc3ccccc3)C(=O)[C@@H]2C1`, the composite z-score is 0.278 in assay [1]; 0.0569 in assay [6]; -0.152 in assay [7]; -0.427 in the assay with Torsin-1A (Homo sapiens) [8]; 0.0316 with Torsin-1A (Homo sapiens) [9]; 0.333 in assay [10]. Further, the z-score in assay [2] is 0.0597 (inactive); in assay [3] it was 1.07 (inactive); in [4], 0.663 (inactive); in [5] it was -0.0777 (inactive).

With `O=C(NCc1ccccc1)[C@]1(CCS(=O)(=O)c2ccccc2)N=C(c2ccc(OCCCO)cc2)O[C@@H]1c1ccccc1`, the composite z-score in assay [1] stood at 0.721; in assay [6] it was 0.959; in [7], 0.111; with Torsin-1A (Homo sapiens) [8] it was 0.129; with Torsin-1A (Homo sapiens) [9], 0.585; in assay [10] it was 0.16. Moreover, the z-score in assay [2] is -2.63 (inactive); in [3], -0.422 (inactive); in assay [4], -1.04 (inactive); in assay [5], 0.0925 (inactive).

Regarding `CC(C)NC(=O)[C@@H]1c2ccccc2C(=O)N(Cc2ccccc2)[C@H]1c1ccc(CO)cc1`, the composite z-score was -0.0365 in assay [1]; -0.501 in assay [6]; 0.0345 in assay [7]; -0.124 with Torsin-1A (Homo sapiens) [8]; -0.744 with Torsin-1A (Homo sapiens) [9]; 0.495 in assay [10]. Also, the z-score in [2] is -0.0084 (inactive); in [3], -0.0818 (inactive); in [4], 0.0279 (inactive); in assay [5], 0.669 (inactive).

With `COCCCNC(=O)[C@@]1(C)c2ccccc2C(=O)N(Cc2cc(C(F)(F)F)cc(C(F)(F)F)c2)[C@H]1c1ccc(CO)cc1`, the composite z-score in [1] was -0.676; in assay [6], -0.673; in assay [7], -0.0675; with Torsin-1A (Homo sapiens) [8] it was -1.37; with Torsin-1A (Homo sapiens) [9] it was -1.27; in assay [10], -0.207. Moreover, the z-score in assay [2] was -2.82 (inactive); in [3] it was -0.417 (inactive); in assay [4], 0.468 (inactive); in [5] it was 0.243 (inactive).
